Measurements as given in PubChem BioAssay (NCI).
About 79,000 compounds went through this panel and 15% of them were active in at least one assay; those are over-represented in the sample as a whole. Values without a mark were called inactive. Calls of active or inactive are those of the source. Cut-off read from the data, not from the text of the source: active = growth inhibition above about 70%; inactive = the rest.

Assays:
[1] = NCI Yeast Anticancer Drug Screen. Data for the rad50 strain (AID 155);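 note: 0% = growth of vehicle-only cultures of the same strain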; settings: S. cerevisiae rad50 strain growth inhibition, hits give high values
Outline: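 Genetically altered yeast (DNA repair pathway); compound treatment; growth inhibition vs vehicle ctrl.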

[2] = NCI Yeast Anticancer Drug Screen. Data for the mec2-1 strain (AID 157); settings: S. cerevisiae mec2-1 strain, hits give high values
Outline: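 Strain: mec2-1 (DNA repair/cell cycle alteration). Compound exposure, then growth measured; inhibition expressed relative to vehicle.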

[3] = NCI Yeast Anticancer Drug Screen. Data for the sgs1 mgt1 strain (AID 161);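 note: 0% = growth of cultures given vehicle only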; settings: S. cerevisiae sgs1 mgt1 strain, hits give high values
Outline: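 Test agents were incubated with a DNA-repair-mutant yeast strain. Growth was then read and compared against vehicle-treated controls.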

[4] = NCI Yeast Anticancer Drug Screen. Data for the cln2 rad14 strain (AID 165);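 note: 0% = growth equal to vehicle treated cultures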; settings: S. cerevisiae cln2 rad14 strain, hits give high values
Outline: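 Compounds are applied to the cln2 rad14 yeast strain, and growth is then compared with that of vehicle-treated cultures to give inhibition.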

[5] = NCI Yeast Anticancer Drug Screen. Data for the bub3 strain (AID 167); settings: S. cerevisiae bub3 mutant strain, hits give high values
Outline: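 Yeast carrying a defined mutation is treated with each compound, and growth is compared with that of vehicle-exposed cells to give inhibition.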

[6] = NCI Yeast Anticancer Drug Screen. Data for the mlh1 rad18 strain (AID 175); settings: S. cerevisiae mlh1 rad18 strain growth inhibition, hits give high values
Outline: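 Read-out is yeast growth inhibition, calculated against vehicle-only controls. The compound was applied to a strain engineered with DNA damage repair alterations.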

[7] = at 5.0 µM (retest, dose inferred, filed as 0.5)
[8] = at 50.0 µM (retest, dose inferred, filed as 5.0)

Structure (SMILES)	growth inhibition [1, 7]	growth inhibition [1, 8]	growth inhibition ([1]; at 50.0 µM)	growth inhibition [2, 7]	growth inhibition [2, 8]	growth inhibition ([2]; at 50.0 µM)	growth inhibition [3, 7]	growth inhibition [3, 8]	growth inhibition ([3]; at 50.0 µM)	growth inhibition [4, 7]	growth inhibition [4, 8]	growth inhibition ([4]; at 50.0 µM)	growth inhibition [5, 7]	growth inhibition [5, 8]	growth inhibition ([5]; at 50.0 µM)	growth inhibition [6, 7]	growth inhibition [6, 8]	growth inhibition ([6]; at 50.0 µM)
CC1([N+](=O)[O-])C(=O)C2(N3CCCCC3)CCCC2C1c1ccccc1 (configuration not stated)	3%	10%	15.5%	3%	21%	8.6%	6%	8%	19%	5%	-1%	36.2%	1%	13%	12%	1%	20%	16.5%
O=C(CCCN1CCC(C(O)c2ccc(F)cc2)CC1)c1ccc(F)cc1 (configuration not stated)	37%	86% (active)	71.5% (active)	33%	78% (active)	69.5%	47%	95% (active)	79.8% (active)	47%	87% (active)	68%	53%	97% (active)	75.8% (active)	62%	89% (active)	68.5%
COc1ccc(C(C)(C)c2cc3c(cc2OCCO)OCO3)cc1	-1%	82% (active)	89.8% (active)	1%	90% (active)	92.2% (active)	4%	92% (active)	97% (active)	0%	70% (active)	60.1%	13%	90% (active)	90.2% (active)	1%	94% (active)	93.3% (active)
CC(=O)Nc1ccc(-c2nnc(SCC(=O)Nc3ccc(Cl)cc3Cl)o2)cc1	1%	30%	89.4% (active)	-4%	10%	97.4% (active)	2%	8%	94.9% (active)	8%	29%	86.4% (active)	-3%	22%	97.7% (active)	7%	28%	94.7% (active)
COc1cccc(/C=C(\NC(=O)c2ccccc2)c2nc3ccccc3s2)c1	64%	96% (active)	98.3% (active)	18%	96% (active)	98.2% (active)	53%	97% (active)	98.8% (active)	13%	97% (active)	97.7% (active)	29%	97% (active)	97.4% (active)	25%	96% (active)	98.3% (active)
COc1ccc(-c2csc(C)n2)cc1OC	5%	1%	21.4%	2%	4%	3.35%	1%	7%	16.1%	3%	-3%	30.3%	0%	9%	0.25%	2%	11%	8.5%
C1=C(c2ccccc2)SC=C(c2ccccc2)S1	-5%	-26%	-15.7%	-14%	-16%	8.75%	-2%	40%	-0.9%	-9%	-9%	-3.15%	23%	47%	83% (active)	-6%	-8%	-5.45%
O=[N+]([O-])c1ccc(-c2ccc(-c3csc(Nc4ccccc4)n3)o2)cc1	42%	96% (active)	93.2% (active)	96% (active)	98% (active)	93.4% (active)	44%	97% (active)	92.6% (active)	63%	97% (active)	90.8% (active)	97% (active)	98% (active)	93% (active)	98% (active)	97% (active)	90.5% (active)
CCCCN1CSC(=S)N(Cc2ccccc2)C1	2%	38%	32.8%	3%	3%	-21.7%	13%	30%	10.3%	30%	25%	-41.1%	5%	38%	23.8%	-10%	38%	31.4%
CCC1(C)OC(=O)C(c2ccccc2)O1 (configuration not stated)	1%	-6%	9.2%	-2%	7%	-1.85%	5%	-5%	-19.5%	2%	1%	9.7%	2%	3%	-6.45%	-2%	-5%	17.1%
C=CCNC(=S)N/N=C(\CCC)c1ccccn1	98% (active)	95% (active)	99.3% (active)	99% (active)	96% (active)	99.6% (active)	99% (active)	96% (active)	99.6% (active)	96% (active)	93% (active)	99.2% (active)	98% (active)	95% (active)	99.5% (active)	99% (active)	95% (active)	47.9%
O=C1CSC(Cc2nc3ccccc3[nH]2)=N1	30%	79% (active)	76.7% (active)	26%	79% (active)	79.5% (active)	44%	87% (active)	73% (active)	36%	55%	69%	22%	71% (active)	77.8% (active)	48%	90% (active)	74.9% (active)
O=C(OCc1ccccc1)N(CCCCN(CCCNCc1ccccc1)C(=O)OCc1ccccc1)CCCNCc1ccccc1	11%	99% (active)	90.3% (active)	22%	100% (active)	93.2% (active)	10%	100% (active)	91.7% (active)	3%	99% (active)	90% (active)	29%	99% (active)	91.8% (active)	28%	99% (active)	91.2% (active)
Cc1ccc(Nc2nc3c(s2)C(=O)c2ccccc2C3=O)cc1	37%	97% (active)	98.2% (active)	61%	98% (active)	98.8% (active)	34%	98% (active)	98.7% (active)	3%	96% (active)	97.8% (active)	91% (active)	97% (active)	98.7% (active)	61%	97% (active)	97.7% (active)
C=C1CC2(CCOc3ccccc32)OC1=O (configuration not stated)	6%	70% (active)	80.5% (active)	17%	91% (active)	89.1% (active)	12%	92% (active)	95% (active)	5%	60%	18.6%	4%	86% (active)	88.3% (active)	17%	89% (active)	91% (active)
CCCCCCCCCCCCCC[N+]1(CC)CCCCC1	77% (active)	99% (active)	90.2% (active)	99% (active)	99% (active)	91.3% (active)	99% (active)	100% (active)	92.2% (active)	84% (active)	99% (active)	89.8% (active)	99% (active)	99% (active)	90.8% (active)	67%	99% (active)	89.5% (active)
O=C(OCc1ccccc1)c1ccc(O)cc1	6%	79% (active)	96.8% (active)	-1%	85% (active)	98.3% (active)	1%	64%	98.5% (active)	2%	39%	85.8% (active)	9%	91% (active)	97.8% (active)	2%	88% (active)	99% (active)
O=C1C(C(O)(C(F)(F)Cl)C(F)(F)Cl)CCC1C(O)(C(F)(F)Cl)C(F)(F)Cl (configuration not stated)	92% (active)	99% (active)	99.8% (active)	95% (active)	100% (active)	99.5% (active)	95% (active)	99% (active)	99.8% (active)	94% (active)	99% (active)	99.4% (active)	78% (active)	99% (active)	98.1% (active)	95% (active)	99% (active)	99.5% (active)
O=C1OC(c2ccccc2)(c2ccccc2)CC1CN1CCOCC1 (configuration not stated)	-16%	73% (active)	87.8% (active)	-4%	87% (active)	82.6% (active)	-1%	84% (active)	90% (active)	-9%	72% (active)	66%	1%	93% (active)	87% (active)	2%	88% (active)	79.7% (active)
